Measured values published in PubChem BioAssay AID540277 (National Center for Advancing Translational Sciences (NCATS), 2011).
Out of some 320,000 compounds screened, about 55 (0.02%) were called active. Not shown: some 3% with an inconclusive outcome. No stated cut-off is given here; in the data, active means potentiation above about 80%; inconclusive means between about 30% and that limit; inactive means weaker than that. The sample as a whole holds a higher share of actives than the screen did.

molecular target: Transient receptor potential cation channel subfamily V member 1 (Homo sapiens) (UniProt Q8NER1); experiment: HTS Assay for Compounds that Act as Potentiators of the Vanilloid Receptor 1; conditions: TRPV1-expressing cells, Fluo-8 calcium influx, capsaicin EC20 potentiation; at 8.33 µM; active compounds read high; further: 0% is about no effect
Sequence (Q8NER1 whole entry, looked up): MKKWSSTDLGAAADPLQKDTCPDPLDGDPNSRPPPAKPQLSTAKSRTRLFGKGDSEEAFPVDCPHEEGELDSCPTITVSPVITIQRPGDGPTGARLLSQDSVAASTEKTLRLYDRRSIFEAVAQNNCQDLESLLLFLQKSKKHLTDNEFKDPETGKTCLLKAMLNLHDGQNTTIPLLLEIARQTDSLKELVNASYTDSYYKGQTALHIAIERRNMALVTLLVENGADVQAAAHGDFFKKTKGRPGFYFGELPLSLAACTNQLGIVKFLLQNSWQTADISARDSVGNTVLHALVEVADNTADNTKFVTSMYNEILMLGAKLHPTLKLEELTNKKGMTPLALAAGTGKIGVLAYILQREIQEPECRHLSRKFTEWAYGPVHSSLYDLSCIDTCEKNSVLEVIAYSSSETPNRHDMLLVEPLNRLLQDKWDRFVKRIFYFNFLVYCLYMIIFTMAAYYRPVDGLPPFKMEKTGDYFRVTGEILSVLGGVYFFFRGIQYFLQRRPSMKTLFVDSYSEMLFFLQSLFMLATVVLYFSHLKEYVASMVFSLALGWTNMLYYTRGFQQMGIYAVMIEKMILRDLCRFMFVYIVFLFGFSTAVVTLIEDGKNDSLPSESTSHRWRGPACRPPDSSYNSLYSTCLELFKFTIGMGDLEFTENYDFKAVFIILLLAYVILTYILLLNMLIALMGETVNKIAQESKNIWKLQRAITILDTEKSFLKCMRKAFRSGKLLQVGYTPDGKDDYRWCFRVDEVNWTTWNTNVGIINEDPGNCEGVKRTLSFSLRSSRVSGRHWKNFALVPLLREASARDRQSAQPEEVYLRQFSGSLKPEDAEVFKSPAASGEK
Source text: The transient receptor potential ion channel, family V, number 1, (TRPV1) is one of the most important molecular transducers of painful stimuli and a potential target for analgesic drug development. Although recent clinical trials with orthosteric antagonists have not produced a successful drug because of a hyperthermia side effect and their tendency to block thermal noxious pain, this ion channel is undeniably well placed in the pain pathway, and the idea of blocking pain signals before they enter the CNS is an excellent concept and of proven efficacy when TRPV1 agonists are used. We propose a new approach involving allosteric modulation to impose an activity-dependent constraint within the context of inflammation and tissue damage that would alter the responsiveness of the channel in a way that an orthosteric vanilloid antagonist cannot achieve. We believe that the allosteric modulator approach has not been explored for this target. The main goal of this proposal is to identify additional, new, potent allosteric modulators of TRPV1 that can be used to investigate TRPV1 function. Our recent report provides evidence of proof of concept, but the compounds are just at the edge of utility in terms of potency. […] The question of whether they can be used as analgesic agents is complex, but if suitable compounds are identified then testing for analgesic properties will be conducted. NIH Chemical Genomics Center [NCGC] NIH Molecular Libraries Probe Centers Network [MLPCN] MLPCN Grant: MH089480-1A1 Assay Submitter (PI): Michael Iadarola, National Institute of Dental and Cranofacial Research
Upon TRPV1 activation in TRPV1 cells, the channel opens and extracellular cations flow through the channel into the cytosol. A calcium binding dye (Fluo-8) becomes fluorescent when bound to calcium. This dye is pre-loaded into cells and is used as a marker for calcium influx. The amount of accumulated calcium is precisely quantified using the FDSS kinetic reader and the calcium dye. For the HTS assay, freshly prepared cells are plated at a density of 2000/well in 3 ul medium in 1536-well plates and cultured overnight at 35.5C. Cells will be loaded with 1 ul of the homogeneous calcium dye (ABD Bioquest) at room temperature for 40 to 90 minutes. Plates will be loaded into the FDSS kinetic reader and a 1 sec / cycle for 10 second baseline signal will be measured. Compound library will then be added with a pintool at 23 nl and measured kinetically for 3 minutes. This portion of the read is considered the agonist portion of the screen. Following the 3 minutes of incubation, an on board pipettor will deliver 1 ul of capsaicin for a final concentration equal to the EC20. Signal will be measured kinetically for an additional 2 minutes. This portion of the read is considered the allosteric enhancer portion of the screen. The FDSS reader has a standard filter set capable of measuring calcium bound Fluo-8 (ex=480 and em=520 nm).

potentiation, active:
COCC(C)NC(=O)COc1nncc2ccccc12 (stereo not drawn) 80.9%

potentiation, inactive:
O=C(COC(=O)c1cccc(Cl)c1)NC1CCCCCCC1 -13.9%
COCCn1c(C)cc(C(=O)CSc2nnc(C3CC3)n2C2CC2)c1C -2.92%
COc1cccc(NC(=O)CN(C)CC(=O)c2c(N)n(Cc3ccccc3)c(=O)n(C)c2=O)c1 23.5%
O=C(OCC(=O)N1CCc2ccccc21)C1CCCN1S(=O)(=O)c1ccc(Cl)cc1 (stereo not drawn) -3.33%
CC(C(=O)Nc1ccc(S(=O)(=O)N2CCCC2)cc1)N(C)Cc1ccc(F)cc1 (stereo not drawn) -18.2%
CC(=O)N(CC1CCCO1)C1(C(=O)NC2CCCC2)CCCCC1 (stereo not drawn) -6.84%
CCOc1cccc2cc(C(=O)OCC(=O)Nc3c(C)cccc3CC)c(=O)oc12 -5.16%
CCN1C(=O)C(=O)N(CC(=O)Nc2cc(C)ccc2C)C1=O 4.41%
Cc1cccc(NS(=O)(=O)c2ccc(C)c(C(=O)NCC(c3ccccc3)N(C)C)c2)c1 (stereo not drawn) 1.06%
CN(CC(=O)NC1CCN(Cc2ccccc2)CC1)S(=O)(=O)c1ccc(Cl)s1 6.87%
CC1CCCN(C(=O)c2cc(-c3ccco3)nc3ccccc23)C1 (stereo not drawn) 27.4%
CCN(CC)S(=O)(=O)c1ccc(OC)c(NC(=O)CCc2c(C)noc2C)c1 -15%
O=C(COC(=O)c1c(Cl)cccc1Cl)Nc1cccc(S(=O)(=O)NC2=NCCCCC2)c1 4.82%
O=C(CCNC(=O)c1ccc(Cl)cc1)NC1CCCc2ccccc21 (stereo not drawn) 27%
CN1CCN(C2=NCCO2)CC1 -4.44%
CCOC(=O)c1sc(=NC(=O)/C=C/c2cccs2)n(C)c1C -3.16%
O=C(CSc1ccccc1)Nc1cccc(S(=O)(=O)N2CCCCC2)c1 -6.03%
CC(C)c1ccc(S(=O)(=O)N2CCN(C(C)C(=O)NC3CCCC3)CC2)cc1 (stereo not drawn) -15.2%
CCCc1ccc(C(=O)COC(=O)CN2C(=O)NC3(CCCCC3C)C2=O)cc1 (stereo not drawn) -5.74%
CCN(CC)c1ccc(NC(=O)CN2C(=O)NC3(CCc4ccccc43)C2=O)cc1 (stereo not drawn) -5.69%
CCOc1ccc(S(=O)(=O)N2CCCCC2)cc1NC(=O)CN1CCCC1c1cccs1 (stereo not drawn) -19.8%
Cc1cc(C(=O)COc2ccc(Br)cc2F)c(C)n1C1CC1 -6.81%
O=C(N[C@@H](Cc1c[nH]c2ccccc12)C(=O)O)OCC1c2ccccc2-c2ccccc21 1.56%
O=C(OCC(=O)N1CCc2ccccc21)c1ccc([N+](=O)[O-])cc1 -20.6%
N#Cc1ccc(C(=O)OCC(=O)NC(=O)NC2CCCCC2)cc1 22.1%
O=C(NCc1ccccc1CN1CCCC1)C1CCN(S(=O)(=O)c2ccc(Cl)cc2)CC1 1.5%
COc1ccccc1-n1nnnc1SCC(=O)NC(=O)Cc1ccccc1 2.96%
CC1(C)O[C@@H]2[C@H](O1)[C@@H](COS(=O)(=O)O)O[C@H]2n1cnc2c(=O)[nH]cnc21 8.79%
Cc1nc2ccc(NC(=O)C3CCCCC3)cc2s1 -2.49%
CC(C)Cc1nnc(NC(=O)CCNC(=O)c2ccccc2Cl)s1 6.33%
Cc1ccsc1C(=O)NCCc1ccco1 -5.45%
COc1cc(C#Cc2ccc3cc(CCCO)oc(=O)c3c2)cc(OC)c1 2.73%
O=C(CSc1nnc(Nc2ccccc2F)s1)NC1CCCC1 -7.27%
COc1ccc(OC)c(/C=C/C(=O)c2ccc3c(c2)OCO3)c1 -3.4%
COC(=O)c1cc(Oc2ccc(S(=O)(=O)N3CCOCC3)cc2[N+](=O)[O-])cc(C(=O)OC)c1 10.8%
Cc1ccc(-c2ccc(/C=C(\C#N)C(N)=S)o2)c([N+](=O)[O-])c1 -9.36%
COc1ccc(NC(=O)CN(C)C(=O)c2cc(C3CC3)nn2-c2ccccc2)cc1 14.7%
O=S(=O)(c1ccc(SCc2ccccc2)nc1)N1CCCCCC1 -6.24%
CCCn1c(N)c(N(CCOC)C(=O)C2CCCC2)c(=O)[nH]c1=O 1.87%
COc1ccccc1NC(=O)COC(=O)COc1ccccc1F 3.99%
CCc1cc(C(=O)Nc2nnc(C3CC3)s2)sc1C -13.7%
CC(C)c1ccc(/C=C/C(=O)NCCCN2CCOCC2)cc1 -19.8%
CN(c1ccccc1)S(=O)(=O)c1cccc(NC(=O)Cc2ccc(Cl)cc2)c1 -2.65%
COc1ccc(CN2CCc3nc(Nc4ccccc4)ncc3C2)c(OC)c1OC 1.32%
O=C(COC(=O)c1ccccc1Cl)NC1CCCCCCC1 -4.06%
O=C(Nc1ccccn1)C1CCN(S(=O)(=O)c2ccccc2)CC1 -3.8%
O=S(=O)(c1cccs1)N1CCN(CCOc2ccccc2)CC1 -11.9%
Cc1cc(C(=O)COc2ccccc2Cl)c(C)n1C1CC1 -5.33%
O=C(CN1CCN(S(=O)(=O)c2ccc(Cl)s2)CC1)N1CCCCC1 -6.4%
O=C(NNC(=O)c1cc(S(=O)(=O)N2CCCCC2)ccc1Cl)c1ccccc1O -1.67%
Cc1ccc(C(=O)NCC(c2cccs2)N(C)C)cc1S(=O)(=O)N1CCOCC1 (stereo not drawn) 2.03%
O=S(=O)(NCCc1ccccn1)c1cc(Cl)cc(Cl)c1O 2.4%
Cc1ccc(/C=C/C(=O)OCC(=O)Nc2cccnc2Cl)cc1 -11.8%
O=C(NCCC1=CCCCC1)c1ccc(-n2cncn2)cc1 -28.9%
COc1ccc(S(=O)(=O)N2CCOCC2)cc1NC(=O)c1ccc(OCC(C)C)c(OC)c1 -5.7%
CCN(CC)CCN1C(=O)C(=O)/C(=C(/O)c2cnn(-c3ccccc3)c2C)C1c1cccs1 (stereo not drawn) -0.404%
CC(=O)c1sc(NC(=O)CCN2C(=O)C3CC=CCC3C2=O)nc1-c1ccccc1 (stereo not drawn) -6.85%
